Hits are enriched below; roughly 1% of the tested compounds scored in any of these assays.
FadD28 binding: inhibitors of Mycobacterium tuberculosis FadD28 bisubstrate binding | inhibition, % at 12.5 µM | AID 588549 | 0.22% of 360,000 active | FadD28 bisubstrate probe binding, fluorescence polarization; in the data active = inhibition above about 8.5%, passing the limit was not always enough; inconclusive = no clear call, values can overlap the other calls
MazF activator: activators of E. coli MazEF toxin-antitoxin RNase | AID 504720 | 0.32% of 350,000 active | FAM/BHQ RNA-DNA oligo cleavage fluorescence, 5 h | P0AE70 | activation, % at 20 µM; in the data active = activation above about 50%
Target sequence (P0AE70 whole entry, looked up): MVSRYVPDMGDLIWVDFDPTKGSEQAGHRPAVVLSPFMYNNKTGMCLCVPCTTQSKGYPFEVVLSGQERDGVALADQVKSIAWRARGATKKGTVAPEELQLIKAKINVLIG
TcdB inh: inhibitors of Clostridioides difficile toxin B glycohydrolase | P18177 | TcdB glycohydrolase enzymatic assay, plate reader | inhibition, % at 9.99 µM | 0.24% of 350,000 active | AID 652162; in the data active = inhibition above about 10%
VHR inh abs: inhibitors of human VHR1 phosphatase (DUSP3); inhibition, % at 13.3 µM; P51452; recombinant VHR phosphatase, pNPP absorbance; 0.52% of 290,000 active; in the data active = inhibition above about 50%
Target sequence (P51452 whole entry, looked up): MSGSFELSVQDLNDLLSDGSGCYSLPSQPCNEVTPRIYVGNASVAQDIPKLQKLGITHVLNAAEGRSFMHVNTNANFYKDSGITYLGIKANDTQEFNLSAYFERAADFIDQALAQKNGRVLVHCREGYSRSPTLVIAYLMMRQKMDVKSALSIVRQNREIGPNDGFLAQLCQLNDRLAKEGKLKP
Yp Topo-I inh: blocks Yersinia pestis topoisomerase I activity; AID 504884; activity, % at 10 µM; Y. pestis Topo-I cleavage product accumulation, plate reader; 0.064% of 360,000 active; in the data active = activity above about 50%, passing the limit was not always enough; inconclusive = no clear call, values can overlap the other calls
Mtb BioA inh: blocks M. tuberculosis BioA enzyme activity; purified M. tuberculosis BioA enzyme, plate reader; inhibition, % at 9.99 µM; 0.096% of 360,000 active; AID 602481; in the data active = inhibition above about 40%; inconclusive = no clear call, values can overlap the other calls
Hits are given with their value; n = inactive; u = inconclusive; x = no result shown.

SMILES | FadD28 binding | MazF activator | TcdB inh | VHR inh abs | Yp Topo-I inh | Mtb BioA inh
O=C(CSc1cccc(C(F)(F)F)c1)NC(=O)c1ccccc1 | n | n | n | 50.8 | n | x
CC(C)(C)/C(O)=C(/C#N)c1nc2ccccc2[nH]1 | n | n | x | n | n | n
COc1ccc(-c2cn3cc(C)ccc3n2)cc1Br | n | n | n | n | n | x
COc1cc2c(cc1OC)C1=NC(=O)CN1C(SCc1ccc(C)cc1)=N2 | n | n | x | n | 82 | x
CCN1CCN(c2cc(C)c3cc(NC(=O)c4ccc(C)c(C)c4)ccc3n2)CC1 | n | 58.8 | n | x | n | n
Cc1ccc(S(=O)(=O)NCCC(C)C)cc1[N+](=O)[O-] | n | n | n | n | n | x
COc1ccc(S(=O)(=O)Nc2ccc3c(c2)CC(=O)N([C@H](C)CO)C[C@@H](C)[C@H](CN(C)Cc2ccc(Cl)c(Cl)c2)O3)cc1 | x | x | n | x | x | n
Cc1ccc(CNC(=O)c2ccc(NC(=O)C3=CSCCO3)cc2)cc1 | n | n | n | n | n | n
Cc1ccc(NC(=O)CN(C)S(=O)(=O)c2cccc3nsnc23)cc1 | n | n | x | n | n | x
Cc1ccc(-n2c(=S)sc3c(=O)n(-c4ccccc4C)c(SCC(=O)O)nc32)cc1C | n | n | n | n | n | n
CC(C)NC(=O)N(C)C[C@H]1Oc2cc(C#CC(C)(C)O)ccc2S(=O)(=O)N([C@@H](C)CO)C[C@@H]1C | x | x | n | x | x | n
Cc1nc(S(=O)(=O)N[C@@H]2CCCN(Cc3cccc(OCCO)c3)C2)cn1C | x | x | n | x | x | x
CC(=O)Nc1ccc(NC(=O)Cc2ccc(S(=O)(=O)N3CCCCC3)cc2)cc1 | n | n | 13 | x | n | n
S=C(NCc1ccccc1)NCc1cccc(CNC(=S)NCc2ccccc2)c1 | 24.9 | n | n | n | n | n
Cc1[nH]n(-c2ccccc2)c(=O)c1/C=N/NC(=O)c1cccc([N+](=O)[O-])c1 | n | n | x | n | n | n
O=c1cc(CN2CCCc3ccccc32)nc2sccn12 | n | 91 | n | n | n | n
O=C(NC1CCCc2c1cnn2-c1ccc(F)cc1F)c1cnccn1 (stereo not given) | n | n | n | n | n | x
Cn1cccc1/C=C1/C(=O)NC(=O)N(Cc2ccc(F)cc2)C1=O | n | n | n | n | n | x
CC(=O)Nc1ccc(NC(=O)[C@@H]2CCCN2S(=O)(=O)c2ccc3c(c2)OCCO3)cc1 | n | n | 16.2 | n | n | n
CC1CCC(=NNS(=O)(=O)c2ccc([N+](=O)[O-])cc2)CC1 (stereo not given) | n | 110 | n | x | n | x
C[C@@H]1CN([C@@H](C)CO)C(=O)c2cc(-c3ccccc3F)cnc2O[C@H]1CN(C)Cc1ccc(F)cc1 | x | x | n | x | x | n
C[C@@H]1CN([C@@H](C)CO)C(=O)c2cc(NC(=O)Cc3ccccc3)ccc2O[C@@H](C)CCCCO[C@H]1CN(C)CC1CCCCC1 | x | x | n | x | x | n
COc1cc(C(C)=O)ccc1Oc1ncnc2c1cnn2-c1ccccc1 | n | 60.2 | n | n | n | n
CC(C)CNC(=O)c1c(F)c(F)c(F)c(F)c1F | n | n | 10 | n | n | n
CCOC(=O)C1Nc2ccc(C(=O)O)cc2C2C=CCC12 (stereo not given) | 21 | n | n | n | n | n
SMILES | FadD28 binding | MazF activator | TcdB inh | VHR inh abs | Yp Topo-I inh | Mtb BioA inh
Cc1cc(C)nc(NC(N)=NCCc2ccccc2)n1 | n | n | 10 | x | n | n
Cc1noc(C)c1NC(=O)N(C)C[C@H]1Oc2c(NC(=O)c3ccc(-c4nccs4)cc3)cccc2C(=O)N([C@@H](C)CO)C[C@H]1C | x | x | n | x | x | n
COc1nccnc1NS(=O)(=O)c1ccc(NC(=S)NC(=O)c2ccccc2)cc1 | n | n | x | 51.9 | n | n
O=C(O)c1ccccc1NS(=O)(=O)c1ccc(N/N=C/c2ccc(O)c(O)c2)c([N+](=O)[O-])c1 | 53 | n | n | x | n | n
O=C(COC(=O)C1CCN(S(=O)(=O)c2cccs2)CC1)c1ccc2c(c1)OCCO2 | n | n | n | n | n | n
CO[C@H]1CN(C)C(=O)c2cc(NS(=O)(=O)CC(F)(F)F)ccc2OC[C@H](C)N(Cc2cccnc2)C[C@H]1C | x | x | n | x | x | n
O=C(c1ccccc1)N1CC(=O)N2[C@H](C1)[C@@H](c1ccc(C#CCC3CCCC3)cc1)[C@@H]2CO | x | x | n | x | x | x
CCCC1Nc2ccc(C(=O)O)cc2C2C=CCC12 (stereo not given) | 30 | n | x | n | n | n
O=C(COc1ccccc1)Nc1ccc(S(=O)(=O)Nc2ncccn2)cc1 | n | n | 17 | n | n | x
CCOc1cccc2sc(N(CCCN(C)C)C(=O)c3ccc(S(=O)(=O)N4CCc5ccccc5C4)cc3)nc12 | n | 50 | n | n | n | n
CC(C)C(=O)N1CCN(c2nc(-c3ccc(Cl)cc3)cs2)CC1 | n | n | x | n | 52.5 | x
C/C=C/c1ccc2c(c1)O[C@H](CN(C)C(=O)NCCC)[C@H](C)CN([C@@H](C)CO)S2(=O)=O | x | x | n | x | x | n
Cc1csc(N=Nc2ccc(N(C)C)cc2)[n+]1[O-] | n | n | 12.6 | x | n | x
Cc1cc(=O)n(Cc2ccco2)c(=S)[nH]1 | n | n | n | x | n | n
CC(Oc1cc2oc(=O)c3c(c2cc1Cl)CCC3)C(=O)NCc1ccccn1 (stereo not given) | n | n | n | n | n | 63
COc1cc(C(=O)NC2CCN(Cc3ccccc3)CC2)cc(Cl)c1OC | n | n | n | x | n | n
CN(CC(=O)N1CCCc2c1c(=O)oc1ccc(O)cc21)Cc1ccccc1 | n | n | x | n | n | n
O=[N+]([O-])c1ccc(/C=[N+](\[O-])CCO)o1 | n | n | n | 53 | n | n
CCOc1ccc(CCNC(=O)c2cnccn2)cc1OCC | x | n | n | n | n | n
COc1ccc2c3c([nH]c2c1)[C@@H](CO)N(CC1CC1)CC31CN(C(=O)Nc2cccc(F)c2)C1 | x | x | n | x | x | x
O=C(Nc1ccc(NC(=O)c2cc([N+](=O)[O-])ccc2N2CCOCC2)cc1)c1cccs1 | 12 | n | n | n | n | n
O=C(CSc1nc2c(c(=O)n1-c1ccc(Cl)cc1)SCC2)N1CCCC1 | n | n | x | n | n | n
COc1cc(OC)cc(C(=O)Nc2ccc(Cn3ccnc3)cc2)c1 | n | n | n | n | n | n
CN=c1scc(-c2ccccc2F)n1/N=C/c1ccc(O)c(O)c1O | 9.1 | n | n | n | n | n
CCOC(=O)C1CCCN(C(=O)c2cc(Nc3ccc(OC)cc3)nc3ccccc23)C1 (stereo not given) | 22 | n | x | n | n | n
SMILES | FadD28 binding | MazF activator | TcdB inh | VHR inh abs | Yp Topo-I inh | Mtb BioA inh
Cc1cc(C)cc(N2C(=O)NC(=O)/C(=C\c3cc(C)n(C)c3C)C2=O)c1 | n | 92 | n | n | n | x
COc1ccccc1NS(=O)(=O)c1ccc(N/N=C/c2ccccc2OCC(=O)O)c([N+](=O)[O-])c1 | 19 | n | n | n | n | n
CCn1c(=O)n(CC)c2cc(N3CCCC3)c(NC(=O)c3ccccc3)cc21 | n | n | n | n | n | n
Cc1ccc(OCC(=O)Nc2ccc(Cl)cc2)c(-n2nc3ccccc3n2)c1 | n | 69 | x | n | n | n
O=C(C[C@H]1C=C[C@@H](NC(=O)Nc2ccc(F)cc2)[C@H](CO)O1)NCc1cccc(F)c1 | x | x | n | x | x | n
CCOC(=O)c1sc(=S)[nH]c1C | n | n | 12 | x | n | x
COc1cc2c(cc1OC)C1=CC(=O)C(=O)N1C(C)(C)C2 | n | 54.9 | n | n | n | x

Bioassay records deposited in PubChem BioAssay by several laboratories.
